Here are results for 14 sequences from the supplement of paper PMC12645437, “Orthogonal IMiD-Degron Pairs Induce Selective Protein Degradation in Cells” (ACS Chemical Biology, 2025).

The full ranking holds about 8,300 sequences; the median of “log2 fold change of degron read counts, EGFP-low vs EGFP+ sorted cells (limma voom), compound-induced degradation” is about -1.1, and the highest 2% start at about 3.2. This excerpt belongs to a sample that is enriched for the highest values.

The target of this assay is T1, CRBN, Q96SW2.
T1 chain: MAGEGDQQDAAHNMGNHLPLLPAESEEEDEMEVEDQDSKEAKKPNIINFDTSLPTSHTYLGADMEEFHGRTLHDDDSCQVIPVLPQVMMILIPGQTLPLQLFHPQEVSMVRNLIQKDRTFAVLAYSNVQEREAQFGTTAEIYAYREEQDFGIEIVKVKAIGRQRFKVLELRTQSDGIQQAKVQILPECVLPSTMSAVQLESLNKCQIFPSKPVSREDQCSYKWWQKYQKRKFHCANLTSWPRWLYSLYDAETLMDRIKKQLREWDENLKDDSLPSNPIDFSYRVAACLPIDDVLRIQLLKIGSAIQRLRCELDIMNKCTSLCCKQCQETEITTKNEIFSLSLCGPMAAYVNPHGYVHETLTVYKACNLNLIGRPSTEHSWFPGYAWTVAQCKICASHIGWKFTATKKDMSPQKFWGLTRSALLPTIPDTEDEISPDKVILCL
The experiment in a line: log2 fold change of degron read counts, EGFP-low vs EGFP+ sorted cells (limma voom), compound-induced degradation; higher = more compound-induced degradation of the degron-EGFP fusion; degrons are variants of IKZF1/3 zinc finger 2; compound dose not given here. The note with it: Jurkat, 18 h.

Where [1] appears, read: compound: compound 19 (5-tert-butyl-thalidomide).
Where [2] appears, read: compound: compound 22 (5-morpholino-thalidomide).
Where [3] appears, read: compound: compound 33 (diphenyl IMiD analogue).
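Further: pooled lentiviral library of zinc finger degron-EGFP fusions in mCherry-positive Jurkat cells, FACS-sorted after compound exposure, with degron abundance counted by next-generation sequencing.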

In the case of LYCNQCGFYCTQKGNLLRHIKL [46L_47Y_49N_50Q_52G_53F_54Y_55C_67L_, Q9UKT9], the “log2 fold change of degron read counts” value runs as follows: under setting [1], -0.857; under setting [2], -0.989; under setting [3], -0.803; (compound: thalidomide) -0.772.

As for FICPICGAVFTQKGNLLRHIKL [46F_47I_49P_50I_52G_53A_54V_55F_67L_, Q9UKT9], the “log2 fold change of degron read counts” value is -0.717 under setting [1], 0.836 under setting [2], 1.86 under setting [3] and 1.85 (compound: thalidomide).

Regarding FACPICGAVFTQKGNLLRHIKL [46F_47A_49P_50I_52G_53A_54V_55F_67L_, Q9UKT9], the “log2 fold change of degron read counts” value under setting [1] stood at 2.91, the “log2 fold change of degron read counts” value under setting [2] was 1.96, the “log2 fold change of degron read counts” value under setting [3] was 1.75 and the “log2 fold change of degron read counts” value (compound: thalidomide) amounted to 1.06.

As to FSCPICGAVFTQKGNLLRHIKL [46F_47S_49P_50I_52G_53A_54V_55F_67L_, Q9UKT9], the “log2 fold change of degron read counts” value runs as follows: under setting [1], 2.16; under setting [2], 1.75; under setting [3], 2.72; (compound: thalidomide) 1.48.

As to FVCPICGAVFTQKGNLLRHIKL [46F_47V_49P_50I_52G_53A_54V_55F_67L_, Q9UKT9], the “log2 fold change of degron read counts” value is -0.253 under setting [1], 1.32 under setting [2], 2.04 under setting [3] and 2.17 (compound: thalidomide).

Turning to FECPICGAVFTQKGNLLRHIKL [46F_47E_49P_50I_52G_53A_54V_55F_67L_, Q9UKT9], the “log2 fold change of degron read counts” value under setting [1] was 0.283, the “log2 fold change of degron read counts” value under setting [2] was -0.0372, the “log2 fold change of degron read counts” value under setting [3] was 2.77 and the “log2 fold change of degron read counts” value (compound: thalidomide) turned out to be 3.33.

FQCPICGAVFTQKGNLLRHIKL [46F_47Q_49P_50I_52G_53A_54V_55F_67L_, Q9UKT9]: the “log2 fold change of degron read counts” value came to 0.109 under setting [1], 3.16 under setting [2], 2.7 under setting [3] and 3.67 (compound: thalidomide).

For FTCPICGAVFTQKGNLLRHIKL [46F_47T_49P_50I_52G_53A_54V_55F_67L_, Q9UKT9], the “log2 fold change of degron read counts” value by setting is: under setting [1], 0.104; under setting [2], 2.31; under setting [3], 2.43; (compound: thalidomide) 2.95.

FRCPICGAVFTQKGNLLRHIKL [46F_47R_49P_50I_52G_53A_54V_55F_67L_, Q9UKT9]: the “log2 fold change of degron read counts” value by setting is: under setting [1], -1.19; under setting [2], -0.551; under setting [3], 1.51; (compound: thalidomide) 1.37.

Regarding FGCPICGAVFTQKGNLLRHIKL [46F_47G_49P_50I_52G_53A_54V_55F_67L_, Q9UKT9], the “log2 fold change of degron read counts” value reads like this: under setting [1], 3.56; under setting [2], 2.54; under setting [3], 2.82; (compound: thalidomide) 1.23.

For the sequence FRCEICGRHFTQKGNLLRHIKL [46F_47R_49E_50I_52G_53R_54H_55F_67L_, Q9UKT9], the “log2 fold change of degron read counts” value under setting [1] was -2.34, the “log2 fold change of degron read counts” value under setting [2] was -2.75, the “log2 fold change of degron read counts” value under setting [3] is -1.24 and the “log2 fold change of degron read counts” value (compound: thalidomide) is -1.05.

Consider FLCEVCGAYFTQKGNLLRHIKL [46F_47L_49E_50V_52G_53A_54Y_55F_67L_, Q9UKT9], for which the “log2 fold change of degron read counts” value runs as follows: under setting [1], -0.235; under setting [2], -1.51; under setting [3], 0.35; (compound: thalidomide) 0.301.

In the case of FNCNQCGRWFTQKGNLLRHIKL [46F_47N_49N_50Q_52G_53R_54W_55F_67L_, Q9UKT9], the “log2 fold change of degron read counts” value runs as follows: under setting [1], -2.05; under setting [2], -2.2; under setting [3], -1.98; (compound: thalidomide) -1.8.

Regarding LLCNQCGFPCTQKGNLLRHIKL [46L_47L_49N_50Q_52G_53F_54P_55C_67L_, Q9UKT9], the “log2 fold change of degron read counts” value was -1.89 under setting [1], -1.87 under setting [2], -1.69 under setting [3] and -1.84 (compound: thalidomide).
